FBW7 activator: FBW7 E3 ligase activators, primary screen, biochemical, AlphaScreen, human; AlphaScreen FBW7–phospho-cyclin E peptide binding, activator screen; actives 0.13% (n = 650,000); normalized activity (activation), % at 26.1 µM; F-box/WD repeat-containing protein 7 (Homo sapiens), Q969H0; AID 1259310, 2017; in the data active means normalized activity above about 1.9%;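 further: purified mutant Fbw7 with reduced substrate affinity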
Target sequence (Q969H0 whole entry, looked up): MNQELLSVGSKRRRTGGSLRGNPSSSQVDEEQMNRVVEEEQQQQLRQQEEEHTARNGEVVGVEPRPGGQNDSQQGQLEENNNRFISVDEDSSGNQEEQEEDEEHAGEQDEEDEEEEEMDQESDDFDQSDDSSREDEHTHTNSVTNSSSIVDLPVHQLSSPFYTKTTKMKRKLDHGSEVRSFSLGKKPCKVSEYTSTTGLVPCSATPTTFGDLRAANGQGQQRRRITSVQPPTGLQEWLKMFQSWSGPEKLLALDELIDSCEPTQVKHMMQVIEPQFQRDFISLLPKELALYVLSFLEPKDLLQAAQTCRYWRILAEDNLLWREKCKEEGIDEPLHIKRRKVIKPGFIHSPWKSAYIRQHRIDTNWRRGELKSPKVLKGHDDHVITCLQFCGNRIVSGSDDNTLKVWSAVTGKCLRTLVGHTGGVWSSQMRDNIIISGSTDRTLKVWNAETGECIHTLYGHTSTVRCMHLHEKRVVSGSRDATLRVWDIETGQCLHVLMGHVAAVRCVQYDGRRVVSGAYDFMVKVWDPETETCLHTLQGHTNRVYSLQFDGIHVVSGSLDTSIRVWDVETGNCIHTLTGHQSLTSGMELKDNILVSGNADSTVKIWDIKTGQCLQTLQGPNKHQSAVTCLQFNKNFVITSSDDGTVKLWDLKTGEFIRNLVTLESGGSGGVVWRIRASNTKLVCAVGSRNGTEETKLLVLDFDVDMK
TEAD-YAP inh: TEAD-YAP interaction inhibition, primary screen, TEAD-YAP interaction inhibitor project, luminescence, HEK-TIYL cells; TEAD-Gal4/YAP UAS-luciferase luminescence; inhibition, % at 9.12 µM; actives 1.4% (n = 640,000); AID 1259422, 2018; in the data active means inhibition above about 32%;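 further: 0% = median of test compound wells and 100% = reference inhibitor wells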
GPR151 ag: activators of human GPR151, primary screen, cell-based, PathHunter beta-arrestin, luminescence; G-protein coupled receptor 151 (Homo sapiens), Q8TDV0; PathHunter beta-arrestin GPR151 cells; activation, % at 11.2 µM; actives 1% (n = 650,000); AID 1508602, 2020; in the data active means activation above about 4.9%;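 further: 0% = median of compound wells and 100% = cells with positive control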
MITF primary: MITF inhibitors, primary screen, biochemical, AlphaScreen, human | Microphthalmia-associated transcription factor (Homo sapiens), O75030 | inhibition, % at 2.6 µM | AlphaScreen MITF homodimerization, bead proximity signal | actives 0.91% (n = 650,000) | AID 1259374, 2018; in the data active means inhibition above about 50%;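 further: 0% = vehicle wells with protein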
* marks the source's active call; other numbers are inactive results; · = no result given. Only some compounds are listed: those with a hit (about 3.5% of all), similar ones and a draw of the others.

SMILES	FBW7 activator	TEAD-YAP inh	GPR151 ag	MITF primary
CCN(CC)C(=O)c1c(NC(=O)c2cccs2)sc2c1CCC2	0	36*	0	18
CCN(CC)c1ccc(NC(=O)CNCCN2CCOCC2)c(C)c1	0	2	2	61*
CCN(C(=O)COc1ccc(Br)cc1)c1ccccc1	0	4	3	-6
O=C(NCC1CCCN(C(=O)CCN2CCCCC2=O)C1)c1ccc(F)cc1 (stereo unspecified)	0	-13	2	-4
COc1ccc2c(c1)CC/C(=C\c1cccn1C)C2=O	0	46*	-7	15
CC(C)CC(C(=O)O)N1C(=O)/C(=C\c2ccco2)SC1=S (stereo unspecified)	-1	-1	0	58*
C=C(C)CN(CC)C(=O)C1CC(=O)c2sc(NC(=O)C3CCC3)nc2C1 (stereo unspecified)	0	-4	-2	12
COc1ccc(CN2CCN(C(=O)c3cccs3)CC2)cc1OC	0	1	-2	37
COc1ccc(CNc2nc(-c3cccnc3)nn2C(=O)c2ccccc2C)cc1	0	9	1	14
CC1(C)CC(N2CCCC2)=CC(=[N+]2CCCCC2)C1	0	70*	0	20
O=C1c2ccccc2-c2onc3c(N4CCCCC4)cc(Nc4ccccc4)c1c23	0	7	-1	40
COc1ccc(C(=O)Nc2ccc(Cc3ccncc3)cc2)cc1	0	4	1	6
CC(C(=O)NCc1ccco1)N1CCN(C)CC1 (stereo unspecified)	0	6	2	-3
CCOC(=O)CSc1nnc(NC(=O)/C=C\c2ccc3c(c2)OCO3)s1	0	-3	1	20
CC1CCCN(c2ccc3nc4ccccc4c(=O)n3n2)C1 (stereo unspecified)	0	71*	-4	9
CC(=O)N1c2ccccc2NC2=C(C(=O)CCC2)C1c1cccc(Br)c1 (stereo unspecified)	0	37*	-1	-11
O=c1c2c3c(sc2n2cnnc2n1Cc1ccccc1)CCCC3	1.9*	-5	0	18
c1ccc(CN2CCC(Nc3ncnc4ccccc34)CC2)cc1	0	33*	0	-10
CCOc1ccccc1NC(=O)CC1SC(=Nc2ccccc2)NC1=O (stereo unspecified)	0	-8	-1	-13
NC(=O)c1ccccc1NC1c2ccccc2C(=O)N1Cc1ccccc1Cl (stereo unspecified)	0	1	0	-8
COc1ccc(/C=N/NC(=O)c2cc(-c3ccc(OC)cc3)n[nH]2)cc1	0	33*	-1	4
COc1cc(Nc2nc(-c3ccc(N4CCOCC4)nc3)nc3nc[nH]c23)cc(OC)c1OC	1	52*	-1	21
COc1cc(Nc2nccn3c(-c4ccco4)cnc23)cc(OC)c1OC	0	57*	0	17
COCCNC(=O)c1cccc(OC2CCN(Cc3ccc(F)c(OC)c3)CC2)c1	0	1	0	15
COc1ccc(CNc2ccc(C(=O)Nc3ccc(C)cc3C)cc2[N+](=O)[O-])cc1	0	56*	-2	-12
SMILES	FBW7 activator	TEAD-YAP inh	GPR151 ag	MITF primary
CC(=O)Oc1cccc(/C=C2/C(=O)NN(c3cccc(Cl)c3)C2=O)c1	0	-5	0	10
Cc1c(O)ccc(/C=N/Nc2ncccc2[N+](=O)[O-])c1O	0	71*	-9	-5
COc1cccc(C2C(C(=O)OC3CCCC3)=C(C)NC3=C2C(=O)CC(c2ccccc2)C3)c1OC (stereo unspecified)	0	4	-1	-19
CCNc1nc2c(c(=O)n(C)c(=O)n2C)n1CCc1ccccc1	0	33*	1	3
O=C(Cc1ccc2c(c1)OCCCO2)c1ccc(O)cc1O	0	61*	2	3
Oc1cccc(C(Nc2nccs2)c2ccc3cccnc3c2O)c1 (stereo unspecified)	-1	73*	0	69*
COc1cc(NC(=O)COc2ccc(Br)c(C)c2)cc(OC)c1	0	8	0	13
N#Cc1cccc2c1NC(c1cccc(Cl)c1Cl)C1CC=CC21 (stereo unspecified)	0	6	0	11
Cc1nn2cc(C(O)C[N+](=O)[O-])cnc2c1[N+](=O)[O-] (stereo unspecified)	0	-49	-1	-6
O=c1c(CN2CCN(Cc3ccc4c(c3)OCO4)CC2)coc2ccccc12	0	57*	-1	42
OCCNc1ncnc2nc(N3CCN(Cc4ccc5c(c4)OCO5)CC3)[nH]c12	0	2	1	8
COc1ncnc(N2CCC(Cc3ccccc3)CC2)c1C=O	0	-1	1	-11
CC(=O)Nc1ccc(Nc2ccnc(Nc3ccc(C(F)(F)F)cc3)n2)cc1	0	60*	0	11
Cc1cccc(CN2CCC(N3CCC(C(=O)N4CCCCCC4)CC3)CC2)n1	0	6	-2	11
COc1ccc(-n2c(C)c(C(C)=O)c3cc(OC(=O)c4ccc(C)cc4)ccc32)cc1	1	48*	0	-5
COc1cc(C(=O)c2ccccc2)c(OC)cc1C(=O)NC1CC(C)(C)NC(C)(C)C1	0	1	2	0
Cn1c(SCCOc2ccc(Br)cc2)nnc1-c1ccncc1	0	5	-2	3
CC(=O)c1ccc2c(c1)nc(C)n2-c1ccccc1	0	-24	0	20
Cc1ccc(-c2csc(Nc3cccc(O)c3)n2)cc1	0	74*	-1	-13
CC[C@H](C)NC(=O)CCCc1nnc2n(CCC(C)C)c(=O)c3sccc3n12	0	1	-1	2
O=C(Cn1cnc([N+](=O)[O-])c1[N+](=O)[O-])Nc1ccc(Cl)cc1	0	87*	0	2
Cc1cc(NC(=O)CN2CCOCC2)c2ccccc2n1	0	-3	1	-5
N#Cc1c(Cl)nc(Nc2ccccc2)c(Cl)c1Cl	1	33*	0	12
CCC(C)(C)NC(=O)CN(C(=O)c1csnn1)c1ccccc1	0	-5	-1	-5
COc1ccc(-c2nc3cc(C(C)C)ccc3o2)cc1N	0	66*	-1	10
COc1ccc(CC(=O)NCc2ccc(Cl)cc2)cc1	0	40*	0	7
